Test [1] can be described thus: NCI Yeast Anticancer Drug Screen. Data for the rad50 strain (AID 155).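 Also: 0% = growth of vehicle-only cultures of the same strain.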 The conditions noted are these: S. cerevisiae rad50 strain growth inhibition, active compounds read high. The method in brief:
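Compounds were tested on a yeast strain with an engineered DNA damage repair alteration; the reported value is growth inhibition normalised to vehicle treatment.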

The nature of test [2]: NCI Yeast Anticancer Drug Screen. Data for the mec2-1 strain (AID 157). The conditions noted are these: S. cerevisiae mec2-1 strain, active compounds read high. The method in brief:
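Strain: mec2-1 (DNA repair/cell cycle alteration). Compound exposure, then growth measured; inhibition expressed relative to vehicle.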

A short description of test [3]: NCI Yeast Anticancer Drug Screen. Data for the sgs1 mgt1 strain (AID 161).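 Also: 0% = growth of cultures given vehicle only.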 Particulars: S. cerevisiae sgs1 mgt1 strain, active compounds read high. The method in brief: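 Genetically altered yeast, compound exposure, growth inhibition relative to vehicle.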
Test [4] is described as follows: NCI Yeast Anticancer Drug Screen. Data for the cln2 rad14 strain (AID 165).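 Also: 0% = growth equal to vehicle treated cultures.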 Particulars: S. cerevisiae cln2 rad14 strain, active compounds read high. Summed up:
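Compounds are applied to the cln2 rad14 yeast strain, and growth is then compared with that of vehicle-treated cultures to give inhibition.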

The nature of test [5]: NCI Yeast Anticancer Drug Screen. Data for the bub3 strain (AID 167). The conditions noted are these: S. cerevisiae bub3 mutant strain, active compounds read high. The method in brief:
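Growth of a checkpoint-deficient yeast mutant is measured after compound exposure. Values represent inhibition relative to vehicle.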

Test [6] is described as follows: NCI Yeast Anticancer Drug Screen. Data for the mlh1 rad18 strain (AID 175). Particulars: S. cerevisiae mlh1 rad18 strain growth inhibition, active compounds read high. The method in brief: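 Read-out is yeast growth inhibition, calculated against vehicle-only controls. The compound was applied to a strain engineered with DNA damage repair alterations.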
[7] abbreviates: at 5.0 µM (retest, dose inferred, filed as 0.5).
Setting [8] is: at 50.0 µM (retest, dose inferred, filed as 5.0).

Compounds without any hit were thinned out: in the full panel of roughly 79,000, 15% have a hit. Unmarked numbers belong to inactive results. The source made the active and inactive calls. Rule as the data show it: active = growth inhibition above about 70%; inactive = the rest.

On to `O=C1c2ccccc2-n2c1nc1ccccc1c2=O`, for which the growth inhibition was 18% in test [1] (setting [7]); 83% (active) in test [1] (setting [8]); 74% (active) in test [1] (at 50.0 µM); 14% in test [2] (setting [7]); 48% in test [2] (setting [8]); 57% in test [2] (at 50.0 µM). The growth inhibition in test [3] (setting [7]) was 21%; in test [3] (setting [8]), 39%; in test [3] (at 50.0 µM), 29.2%; in test [4] (setting [7]) it was 30%; in test [4] (setting [8]) it was 43%; in test [4] (at 50.0 µM), 17.9%. Further, the growth inhibition in test [5] (setting [7]) is 32%; in test [5] (setting [8]), 57%; in test [5] (at 50.0 µM), 53.1%; in test [6] (setting [7]), 23%; in test [6] (setting [8]), 62%.
For the molecule `C=C1CC2(CC(c3ccccc3OC)OC(c3ccccc3OC)C2)OC1=O` (configuration not stated), the growth inhibition in test [1] (setting [7]) is 34%; in test [1] (setting [8]), 58%; in test [1] (at 50.0 µM), 61.1%; in test [2] (setting [7]), 15%; in test [2] (setting [8]), 10%; in test [2] (at 50.0 µM), 74.7% (active). For the same molecule, the growth inhibition is 26% in test [3] (setting [7]); 70% (active) in test [3] (setting [8]); 54.2% in test [3] (at 50.0 µM); 23% in test [4] (setting [7]); 79% (active) in test [4] (setting [8]); 71.8% (active) in test [4] (at 50.0 µM). Moreover, the growth inhibition in test [5] (setting [7]) is 21%; in test [5] (setting [8]) it was 14%; in test [5] (at 50.0 µM), 60.5%; in test [6] (setting [7]) it was 40%; in test [6] (setting [8]), 88% (active).
Turning to `CCN(CC)c1ccc(C(=C2C=CC(=[N+](CC)CC)C=C2)c2ccc(N(CC)CC)cc2)cc1`, the growth inhibition was 97% (active) in test [1] (setting [7]); 91% (active) in test [1] (setting [8]); 67.5% in test [1] (at 50.0 µM); 98% (active) in test [2] (setting [7]); 92% (active) in test [2] (setting [8]); 73% (active) in test [2] (at 50.0 µM). The growth inhibition in test [3] (setting [7]) was 98% (active); in test [3] (setting [8]), 92% (active); in test [3] (at 50.0 µM), 77.5% (active); in test [4] (setting [7]), 97% (active); in test [4] (setting [8]), 91% (active); in test [4] (at 50.0 µM), 76% (active). In addition, the growth inhibition in test [5] (setting [7]) is 98% (active); in test [5] (setting [8]) it was 90% (active); in test [5] (at 50.0 µM), 74.6% (active); in test [6] (setting [7]) it was 97% (active); in test [6] (setting [8]), 90% (active).
With `CCN(CCO)CCNc1ccc(C)c2sc3ccccc3c(=O)c12`, the growth inhibition is 36% in test [1] (setting [7]); 98% (active) in test [1] (setting [8]); 88.2% (active) in test [1] (at 50.0 µM); 13% in test [2] (setting [7]); 92% (active) in test [2] (setting [8]); 90.7% (active) in test [2] (at 50.0 µM). The growth inhibition in test [3] (setting [7]) was 9%; in test [3] (setting [8]) it was 98% (active); in test [3] (at 50.0 µM), 91.8% (active); in test [4] (setting [7]) it was 21%; in test [4] (setting [8]), 94% (active); in test [4] (at 50.0 µM), 90.8% (active). Besides, the growth inhibition in test [5] (setting [7]) was 6%; in test [5] (setting [8]) it was 98% (active); in test [5] (at 50.0 µM), 90.5% (active); in test [6] (setting [7]), 23%; in test [6] (setting [8]) it was 98% (active).
As to `CN(C)c1nc(N)c(C#N)c(C#N)c1C#N`, the growth inhibition in test [1] (setting [7]) is 21%; in test [1] (setting [8]) it was 62%; in test [1] (at 50.0 µM), 69.6%; in test [2] (setting [7]), 21%; in test [2] (setting [8]), 44%; in test [2] (at 50.0 µM) it was 88.2% (active). The growth inhibition in test [3] (setting [7]) was 11%; in test [3] (setting [8]), 61%; in test [3] (at 50.0 µM) it was 80.8% (active); in test [4] (setting [7]), 27%; in test [4] (setting [8]), 45%; in test [4] (at 50.0 µM), 53.9%. In addition, the growth inhibition was 9% in test [5] (setting [7]); 79% (active) in test [5] (setting [8]); 88.5% (active) in test [5] (at 50.0 µM); 26% in test [6] (setting [7]); 85% (active) in test [6] (setting [8]).
With `Cc1n(Cc2ccccc2)c2c([n+]1C)C(=O)c1ccccc1C2=O`, the growth inhibition in test [1] (setting [7]) was 44%; in test [1] (setting [8]) it was 97% (active); in test [1] (at 50.0 µM), 86.2% (active); in test [2] (setting [7]) it was 50%; in test [2] (setting [8]), 98% (active); in test [2] (at 50.0 µM), 91.8% (active). In addition, the growth inhibition in test [3] (setting [7]) was 55%; in test [3] (setting [8]), 98% (active); in test [3] (at 50.0 µM) it was 91.2% (active); in test [4] (setting [7]), 34%; in test [4] (setting [8]), 92% (active); in test [4] (at 50.0 µM), 89.2% (active). Moreover, the growth inhibition in test [5] (setting [7]) was 72% (active); in test [5] (setting [8]), 98% (active); in test [5] (at 50.0 µM), 89.2% (active); in test [6] (setting [7]) it was 78% (active); in test [6] (setting [8]), 97% (active).

These data come from PubChem BioAssay (NCI).
